Laboratory results published in PubChem BioAssay (Tox21).
Records with an inconclusive call do not appear. Where a call stands in place of a potency, no number is given. Active and inactive are the calls of the source. Unless noted, the call rests on the fitted dose curve; in most records, active means well fitted curve in the direction sought with a large enough effect in the repeat runs; inconclusive means weak or mixed curves; inactive means no such curve, though single readings can be large; an effect the other way counts as inactive or inconclusive.

What was measured:
[1] = qHTS assay to identify aromatase inhibitors - cell viability counter screen (AID 743084);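 further: cells stimulated with testosterone during compound exposure; nearly all actives have a fitted effect of over 55% in size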; further: potency means the concentration at half of the fitted maximal effect
[2] = qHTS assay to identify small molecule that activate the aryl hydrocarbon receptor (AhR) signaling pathway - cell viability counter screen (AID 743086);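 further: HepG2 liver cells carrying the AhR DRE luciferase reporter; series mostly up to about 70 µM; nearly all actives have a fitted effect of over 45% in size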
Method in brief: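 HepG2-AhR-luc (HG2L7.5c1) cells, 4000/well, were preincubated 5 h at 37C, exposed to compound in qHTS format for 24 hr at 37C, then given CellTiter-Fluor for 30 min; viability was read as fluorescence in the reporter wells.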

[3] = target: Peroxisome proliferator-activated receptor gamma (Homo sapiens) (UniProt P37231); test: qHTS assay to identify small molecule agonists of the peroxisome proliferator-activated receptor gamma (PPARg) signaling pathway (AID 743094; active means well fitted activation curve with a large enough effect in the signal ratio in the repeat runs, not every such curve was filed as active; the % refers to the signal ratio)
Method in brief: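 Agonism was assessed in a beta-lactamase reporter system, HEK293H cells with a stably integrated UAS-bla construct under PPARg control; the 17 h treatment at 37C preceded a 1 h room-temperature FRET substrate read.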

[4] = target: Peroxisome proliferator-activated receptor gamma (Homo sapiens) (UniProt P37231); test: qHTS assay to identify small molecule antagonists of the peroxisome proliferator-activated receptor gamma (PPARg) signaling pathway (AID 743191; calls by dose curve; further: nearly all actives have a fitted effect of over 30% in size; further: potency means the concentration at half of the fitted maximal effect)
Method in brief: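 GeneBLAzer PPARg UAS-bla HEK293H cells carrying a UAS-driven beta-lactamase reporter were plated at 3000 cells/well, preincubated 5 h at 37C, then given compound for 17 h at 37C; LiveBLAzer B/G FRET substrate was read after 1 h at room temperature.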

[5] = qHTS assay for small molecule activators of the heat shock response signaling pathway - cell viability counter screen (AID 743209); further: nearly all actives have a fitted effect of over 50% in size
Method in brief: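 Compounds dissolved in DMSO were added to overnight-plated HSE-bla HeLa cells and left 5 h at 37 C. Cell viability was quantified by luminescence using CellTiter-Glo.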

[6] = target: Aryl hydrocarbon receptor (Homo sapiens) (UniProt P35869); test: qHTS assay to identify small molecule that activate the aryl hydrocarbon receptor (AhR) signaling pathway (AID 743085); further: nearly all actives have a fitted effect of over 15% in size; further: potency means the concentration at half of the fitted maximal effect;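 on activation: HG2L7.5c1 human HepG2 liver cells with stably integrated DRE-driven firefly reporter; series mostly up to about 70 µM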
Method in brief: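 Steps: seed HepG2-AhR-luc cells; allow 5 h at 37C; pin-transfer test compound or vehicle; incubate 24 h at 37C; add viability dye (30 min, 37C) and read fluorescence; add luciferase substrate (30 min, RT) and read luminescence.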

[7] = qHTS assay to identify small molecule antagonists of the peroxisome proliferator-activated receptor gamma (PPARg) signaling pathway - cell viability counter screen (AID 743194); further: nearly all actives have a fitted effect of over 55% in size
Method in brief: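 PPARg-UAS-bla HEK293H cells were plated, rested 5 h at 37 C, then treated with compounds plus rosiglitazone (50 nM final) for 17 h at 37 C; viability was then read by CellTiter-Glo luminescence after 30 min at room temperature.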

[8] = qHTS assay for small molecule agonists of the antioxidant response element (ARE) signaling pathway (AID 743202; active means well fitted activation curve with a large enough effect in the signal ratio in the repeat runs, not every such curve was filed as active; the % refers to the signal ratio; further: potency means the concentration at half of the fitted maximal effect)
Method in brief: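 Following a 16 h, 37 C exposure of reporter HepG2 cells (ARE-driven beta-lactamase, 2,000 cells/well) to compounds, FRET substrate was applied for 2 h at room temperature and fluorescence intensity recorded.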

[9] = qHTS assay for small molecule agonists of the antioxidant response element (ARE) signaling pathway - cell viability counter screen (AID 743203; calls by dose curve; further: nearly all actives have a fitted effect of over 55% in size)
Method in brief: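 ATP content via CellTiter-Glo luminescence served as the viability measure. Cells: ARE-bla HepG2, 2,000 per well. Exposure: 16 hrs, 37C/5% CO2.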

[10] = qHTS assay for small molecule activators of the heat shock response signaling pathway (AID 743210; active means well fitted activation curve with a large enough effect in the signal ratio in the repeat runs, with a control signal flat, not every such curve was filed as active; the % refers to the signal ratio; further: series mostly up to about 63 µM)
Method in brief: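 Heat shock element–beta-lactamase HeLa reporter cells; qHTS with compounds for 5 h at 37 C; detection by FRET substrate fluorescence after 2.5 h at RT.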

Chain of Peroxisome proliferator-activated receptor gamma (Homo sapiens) (P37231 whole entry, looked up): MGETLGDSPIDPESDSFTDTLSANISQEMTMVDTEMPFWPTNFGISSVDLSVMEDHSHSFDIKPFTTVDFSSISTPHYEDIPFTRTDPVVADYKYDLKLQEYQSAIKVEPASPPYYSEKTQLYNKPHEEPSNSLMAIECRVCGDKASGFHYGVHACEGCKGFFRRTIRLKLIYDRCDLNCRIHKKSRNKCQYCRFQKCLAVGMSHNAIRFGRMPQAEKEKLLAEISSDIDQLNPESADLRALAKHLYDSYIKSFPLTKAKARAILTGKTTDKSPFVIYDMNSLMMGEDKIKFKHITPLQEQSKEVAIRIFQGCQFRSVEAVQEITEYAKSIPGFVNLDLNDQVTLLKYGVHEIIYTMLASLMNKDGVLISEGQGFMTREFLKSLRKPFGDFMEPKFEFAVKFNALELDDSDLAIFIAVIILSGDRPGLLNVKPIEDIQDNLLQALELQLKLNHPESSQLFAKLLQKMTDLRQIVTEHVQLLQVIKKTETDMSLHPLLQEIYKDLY
Chain of Aryl hydrocarbon receptor (Homo sapiens) (P35869 whole entry, looked up): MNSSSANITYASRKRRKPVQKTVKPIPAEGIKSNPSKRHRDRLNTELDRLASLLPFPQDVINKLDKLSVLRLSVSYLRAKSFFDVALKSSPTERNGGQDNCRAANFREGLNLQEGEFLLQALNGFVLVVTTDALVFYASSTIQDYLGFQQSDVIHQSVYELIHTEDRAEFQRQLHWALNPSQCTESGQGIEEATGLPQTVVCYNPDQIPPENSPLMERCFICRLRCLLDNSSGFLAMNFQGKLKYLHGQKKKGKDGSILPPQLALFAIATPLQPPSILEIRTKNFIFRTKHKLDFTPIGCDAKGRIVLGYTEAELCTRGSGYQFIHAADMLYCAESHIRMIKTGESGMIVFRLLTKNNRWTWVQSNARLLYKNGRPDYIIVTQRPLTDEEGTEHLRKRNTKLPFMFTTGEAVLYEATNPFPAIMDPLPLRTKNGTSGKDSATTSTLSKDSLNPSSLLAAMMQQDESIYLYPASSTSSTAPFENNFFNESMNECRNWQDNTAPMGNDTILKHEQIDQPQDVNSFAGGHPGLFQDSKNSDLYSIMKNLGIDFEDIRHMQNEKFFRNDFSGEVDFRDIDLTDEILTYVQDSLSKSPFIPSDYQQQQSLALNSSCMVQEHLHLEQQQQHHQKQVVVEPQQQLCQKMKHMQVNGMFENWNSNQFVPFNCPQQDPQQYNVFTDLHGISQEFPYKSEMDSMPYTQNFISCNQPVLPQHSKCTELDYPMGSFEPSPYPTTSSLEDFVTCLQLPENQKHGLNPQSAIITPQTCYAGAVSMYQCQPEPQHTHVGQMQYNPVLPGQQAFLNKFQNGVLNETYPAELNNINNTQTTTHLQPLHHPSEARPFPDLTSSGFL

SMILES	Potency [1]	Potency [2]	Potency [3]	Potency [4]	outcome [5]	Potency [6]	Potency [7]	Potency [8]	Potency [9]	outcome [10]
CCOc1cc(OCC)c(C(C)=O)cc1OCC	26.8 µM (active)	inactive	inactive	inactive	inactive	–	–	–	–	–
Nc1ccccc1Nc1ccccc1	–	inactive	–	43.8 µM (active)	inactive	54.6 µM (active)	inactive	–	–	–
COC(=O)Cc1cccc2ccccc12	inactive	–	inactive	–	inactive	–	–	inactive	inactive	inactive
CCC(=O)O[C@]1(C(=O)COC)[C@@H](C)C[C@H]2[C@@H]3CCC4=CC(=O)C=C[C@]4(C)C3(F)[C@@H](O)C[C@@]21C (stereo partly specified)	–	–	–	inactive	–	–	inactive	inactive	inactive	inactive
Cc1ccc(NC(=O)c2ccc(CN3CCN(C)CC3)cc2)cc1Nc1nccc(-c2cccnc2)n1	–	–	inactive	–	inactive	21.1 µM (active)	inactive	–	inactive	inactive
CC1(COc2ccc(CC3SC(=O)NC3=O)cc2)CCCCC1 (stereo unspecified)	inactive	inactive	–	–	inactive	–	inactive	–	–	inactive
COc1ccnc2c1CCCCC2S(=O)c1nc2ccccc2[nH]1 (stereo unspecified)	–	–	–	–	–	–	inactive	3.35 µM (active)	inactive	–
C[C@H](N)C(=O)N[C@@H](C)C(=O)NC1[C@H]2CN(c3nc4c(cc3F)c(=O)c(C(=O)O)cn4-c3ccc(F)cc3F)C[C@@H]12 (stereo partly specified)	–	–	–	–	inactive	–	inactive	–	inactive	inactive
CCN(CC)CC(=O)OCC(=O)[C@@]1(O)CC[C@H]2[C@@H]3CCC4=CC(=O)CC[C@]4(C)[C@H]3[C@@H](O)C[C@@]21C	–	–	–	–	inactive	–	inactive	inactive	inactive	inactive
O=C(O)c1ccc2c(c1)nc(C(=O)NC1CCN(C3CC3)CC1)n2Cc1cc(-c2ccc(Cl)s2)on1	–	inactive	–	3.13 µM (active)	–	–	inactive	–	inactive	inactive
Nc1ccc(C(=O)Oc2ccccc2)c(O)c1	–	inactive	inactive	inactive	inactive	–	inactive	inactive	inactive	inactive
CC/C=C/CCO	–	inactive	–	–	inactive	–	inactive	–	inactive	inactive
CC(CC(C#N)(c1ccccc1)C(C)C)N(C)C (stereo unspecified)	–	–	–	inactive	inactive	–	inactive	–	inactive	inactive
Cc1ccc(Cl)c(OCC(O)CNC(C)(C)C)c1 (stereo unspecified)	–	–	–	inactive	inactive	–	inactive	inactive	inactive	inactive
O=C(OCCN1CCOCC1)c1cccnc1Nc1cccc(C(F)(F)F)c1	–	–	–	inactive	inactive	–	inactive	–	inactive	inactive
O=C1c2ccccc2C(=O)c2c1ccc(O)c2O	–	inactive	inactive	–	inactive	29.8 µM (active)	inactive	–	–	–
Cc1ccc2ccccc2c1[N+](=O)[O-]	–	inactive	inactive	inactive	inactive	inactive	inactive	inactive	inactive	inactive
O=c1[nH]nc(-c2ccc([N+](=O)[O-])o2)o1	30.6 µM (active)	–	inactive	–	inactive	–	inactive	–	inactive	inactive
[O-][n+]1ccc(Cl)cc1	–	inactive	–	–	inactive	–	inactive	inactive	inactive	inactive
CC/C=C\CCO	–	inactive	–	–	inactive	–	inactive	inactive	inactive	inactive

SMILES	Potency [1]	Potency [2]	Potency [3]	Potency [4]	outcome [5]	Potency [6]	Potency [7]	Potency [8]	Potency [9]	outcome [10]
CC(C)(O)C(=O)O	–	inactive	–	–	inactive	–	inactive	inactive	inactive	inactive
O=C(C1CCCCC1)N1CC(=O)N2CCCc3ccccc3C2C1 (stereo unspecified)	–	–	–	–	–	–	inactive	–	–	inactive
C/C(=C\C(C)CC(C)CC(C)C)C1CC(=O)OC1=O (stereo unspecified)	–	inactive	inactive	inactive	inactive	inactive	inactive	–	inactive	inactive
CCC(C)C1N=C(C)C(C)S1 (stereo unspecified)	–	inactive	–	–	inactive	–	inactive	inactive	inactive	inactive
CC(C)(C)c1cc(C=O)cc(C(C)(C)C)c1O	–	–	–	inactive	inactive	–	inactive	inactive	inactive	inactive
CC(C)CCCCCCCOC(=O)c1ccc(C(=O)OCCCCCCCC(C)C)c(C(=O)OCCCCCCCC(C)C)c1	inactive	–	inactive	inactive	inactive	–	inactive	–	–	–
CCc1cnc(C(=O)O)c(C(=O)O)c1	–	inactive	inactive	inactive	inactive	inactive	inactive	inactive	inactive	inactive
COc1ccc(/C(C)=C/C(=O)O)c(OC)c1	–	–	–	–	inactive	–	inactive	–	inactive	inactive
CC(C)C/C=C(\C=O)c1ccccc1	–	inactive	inactive	inactive	inactive	inactive	inactive	inactive	–	inactive
O=Cc1ccc(Cl)c([N+](=O)[O-])c1	–	inactive	inactive	inactive	–	–	inactive	–	inactive	–
Cc1cc(SC2=C(O)C[C@@](CCc3ccc(N)cc3)(C(C)C)OC2=O)c(C(C)(C)C)cc1CO	–	inactive	–	–	inactive	inactive	inactive	–	–	inactive
CCc1c(C)[nH]c2c1C(=O)C(CN1CCOCC1)CC2 (stereo unspecified)	–	inactive	–	–	inactive	–	inactive	inactive	inactive	–
CC(C)(C)NCC(O)COc1ccc(NC(=O)NC2CCCCC2)cc1 (stereo unspecified)	inactive	–	inactive	inactive	inactive	–	inactive	inactive	inactive	inactive
CC(=O)Nc1ccccc1O	inactive	inactive	–	–	inactive	–	–	–	inactive	inactive
CC(=O)Nc1cccc(N)c1	–	inactive	inactive	inactive	inactive	62 µM (active)	inactive	–	inactive	inactive
O=C(Cl)c1cc(Cl)cc(Cl)c1	–	–	inactive	–	inactive	inactive	inactive	–	inactive	inactive
O=C(c1ccco1)N1CCNCC1	–	–	–	–	–	–	inactive	inactive	inactive	–
O=C(Nc1ccccc1)c1cc([N+](=O)[O-])ccc1Cl	–	–	inactive	–	inactive	54.5 µM (active)	inactive	7.7 µM (active)	inactive	–
CCC(C(=O)O)c1ccc(N2Cc3ccccc3C2=O)cc1 (stereo unspecified)	–	–	–	inactive	–	–	inactive	–	inactive	inactive
CC[C@H](NC(C)C)[C@H](O)c1ccc(O)c2[nH]c(=O)ccc12	–	inactive	–	inactive	inactive	inactive	inactive	inactive	–	inactive
